From PubChem BioAssay (NCI)
About 79,000 compounds went through this panel and 15% of them were active in at least one assay; those are over-represented in the sample as a whole. Active and inactive are the calls of the source. No stated cut-off is given here; in the data, active means growth inhibition above about 70%; inactive means the rest.

Experiments:
[1] = NCI Yeast Anticancer Drug Screen. Data for the rad52 strain (AID 147);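 further: 0% = growth of vehicle-treated control cultures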; details: S. cerevisiae rad52 mutant growth inhibition, active compounds read high
In short: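 Read-out: growth inhibition versus vehicle-treated controls. Cells were a DNA repair-deficient yeast strain treated with compounds.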

[2] = NCI Yeast Anticancer Drug Screen. Data for the wt1 strain (AID 149);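 further: 0% = growth of vehicle-treated wt1 cultures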; details: S. cerevisiae wt1 strain (SPY 50644) growth inhibition, active compounds read high
In short: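 wt1 strain grown with compound or vehicle; inhibition taken from the growth difference.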

[3] = NCI Yeast Anticancer Drug Screen. Data for the rad50EPP+ strain (AID 151);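 further: 0% = growth of vehicle-treated control cultures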; details: S. cerevisiae rad50 mutant strain, active compounds read high
In short: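 Growth inhibition read against vehicle controls in rad50EPP+ yeast, a strain altered in DNA damage repair, after compound exposure.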

[4] = NCI Yeast Anticancer Drug Screen. Data for the mgt1 strain (AID 153); details: S. cerevisiae mgt1 mutant growth inhibition, active compounds read high
In short: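 mgt1 yeast grown with test compound; read-out is growth inhibition versus vehicle-treated cultures.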

[5] = NCI Yeast Anticancer Drug Screen. Data for the rad50 strain (AID 155);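 further: 0% = growth of vehicle-only cultures of the same strain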; details: S. cerevisiae rad50 strain growth inhibition, active compounds read high
In short: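 DNA repair mutant yeast, compound exposure, growth read-out; inhibition is taken relative to vehicle.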

[6] = NCI Yeast Anticancer Drug Screen. Data for the mec2-1 strain (AID 157); details: S. cerevisiae mec2-1 strain, active compounds read high
In short: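 Yeast mec2-1 mutant treated with compound. Readout: growth inhibition vs vehicle controls.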

[7] = NCI Yeast Anticancer Drug Screen. Data for the rad14 strain (AID 159);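 further: 0% = growth of vehicle-treated control cultures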; details: S. cerevisiae rad14 strain growth inhibition, active compounds read high
In short: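 DNA repair-defective yeast, compound-exposed; % growth inhibition derived by comparison with vehicle-treated controls.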

[8] = NCI Yeast Anticancer Drug Screen. Data for the sgs1 mgt1 strain (AID 161);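 further: 0% = growth of cultures given vehicle only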; details: S. cerevisiae sgs1 mgt1 strain, active compounds read high
In short: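 Inhibition of yeast growth, normalised to vehicle-treated controls, is reported for a strain bearing genetic alterations in DNA damage repair.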

[9] = NCI Yeast Anticancer Drug Screen. Data for the CLN2oe strain (AID 163);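 further: 0% = growth of vehicle-only control cultures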; details: S. cerevisiae CLN2oe strain, active compounds read high
In short: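 Read-out: yeast growth inhibition, expressed relative to vehicle-only controls. The strain bears an engineered cell-cycle alteration.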

[10] = NCI Yeast Anticancer Drug Screen. Data for the cln2 rad14 strain (AID 165);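 further: 0% = growth equal to vehicle treated cultures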; details: S. cerevisiae cln2 rad14 strain, active compounds read high
In short: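 cln2 rad14 yeast strain; compound exposure; growth inhibition read vs vehicle controls.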

[11] = NCI Yeast Anticancer Drug Screen. Data for the bub3 strain (AID 167); details: S. cerevisiae bub3 mutant strain, active compounds read high
In short: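 In this screen, a yeast mutant lacking normal mitotic checkpoint function is challenged with compound. Relative growth versus vehicle gives the inhibition value.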

[12] = NCI Yeast Anticancer Drug Screen. Data for the wt2 strain (AID 169);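 further: 0% = growth of vehicle-treated yeast cultures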; details: S. cerevisiae wt2 strain growth inhibition, active compounds read high
In short: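 Read-out: growth inhibition versus vehicle-treated control cultures after compound exposure of the yeast strain.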

[13] = NCI Yeast Anticancer Drug Screen. Data for the mlh1 strain (AID 171);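 further: 0% = growth of vehicle-treated control cultures of the same strain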; details: S. cerevisiae mlh1 strain growth inhibition, active compounds read high
In short: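 Read-out: growth inhibition versus vehicle controls. Strain: engineered yeast with a defined DNA repair or cell cycle defect, compound-treated.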

[14] = NCI Yeast Anticancer Drug Screen. Data for the sgs1 strain (AID 173);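 further: 0% = growth of vehicle-only control cultures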; details: S. cerevisiae sgs1 mutant, active compounds read high
In short: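 Read-out: yeast growth inhibition relative to vehicle controls, following compound exposure of a strain with a defined DNA repair/cell cycle alteration.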

[15] = NCI Yeast Anticancer Drug Screen. Data for the mlh1 rad18 strain (AID 175); details: S. cerevisiae mlh1 rad18 strain growth inhibition, active compounds read high
In short: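 Yeast w/ defined DNA-repair lesions; compound exposure; growth vs vehicle controls → % inhibition.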

[16] = NCI Yeast Anticancer Drug Screen. Data for the rad18 strain (AID 177); details: S. cerevisiae rad18 mutant growth inhibition, active compounds read high
In short: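 Readout: growth inhibition vs vehicle controls. Cells: genetically altered yeast strain, DNA repair defect.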

[17] = at 5.0 µM (retest, dose inferred, filed as 0.5)
[18] = at 50.0 µM (retest, dose inferred, filed as 5.0)

Measured: growth inhibition

O=Nc1c(NO)ccc2nn(-c3ccccc3)nc12
inactive: [1]; at 1.2 µM 29% | [1]; at 3.7 µM 68% | [2]; at 1.2 µM 12% | [2]; at 3.7 µM 27% | [3]; at 1.2 µM 22% | [3]; at 3.7 µM 33% | [3]; at 11.0 µM 51% | [3]; at 33.0 µM 65% | [3]; at 100.0 µM 66% | [4]; at 1.2 µM -1% | [4]; at 3.7 µM 24% | [5]; at 1.2 µM 12% | [5]; at 3.7 µM 42% | [5]; [17] 18% | [5]; at 50.0 µM 38% | [6]; at 1.2 µM 9% | [6]; at 3.7 µM 36% | [6]; [17] 1% | [7]; at 1.2 µM 7% | [7]; at 3.7 µM 31% | [8]; [17] 14% | [9]; at 1.2 µM 5% | [9]; at 3.7 µM 35% | [10]; [17] 37% | [11]; at 1.2 µM 3% | [11]; at 3.7 µM 45% | [11]; [17] 1% | [12]; at 1.2 µM 25% | [12]; at 3.7 µM 41% | [13]; at 1.2 µM 6% | [13]; at 3.7 µM 30% | [14]; at 1.2 µM 61%
active: [1]; at 11.0 µM 98% | [1]; at 33.0 µM 98% | [1]; at 100.0 µM 98% | [2]; at 11.0 µM 96% | [2]; at 33.0 µM 98% | [2]; at 100.0 µM 96% | [4]; at 11.0 µM 98% | [4]; at 33.0 µM 98% | [4]; at 100.0 µM 99% | [5]; at 11.0 µM 96% | [5]; at 33.0 µM 97% | [5]; [18] 99% | [5]; at 100.0 µM 98% | [6]; at 11.0 µM 95% | [6]; at 33.0 µM 98% | [6]; [18] 99% | [6]; at 50.0 µM 88.5% | [6]; at 100.0 µM 97% | [7]; at 11.0 µM 97% | [7]; at 33.0 µM 98% | [7]; at 100.0 µM 98% | [8]; [18] 99% | [8]; at 50.0 µM 87.2% | [9]; at 11.0 µM 97% | [9]; at 33.0 µM 98% | [9]; at 100.0 µM 98% | [10]; [18] 99% | [10]; at 50.0 µM 89.1% | [11]; at 11.0 µM 95% | [11]; at 33.0 µM 98% | [11]; [18] 99% | [11]; at 50.0 µM 90.4% | [11]; at 100.0 µM 97% | [12]; at 11.0 µM 96% | [12]; at 33.0 µM 99% | [12]; at 100.0 µM 98% | [13]; at 11.0 µM 97% | [13]; at 33.0 µM 98% | [13]; at 100.0 µM 98% | [14]; at 3.7 µM 79% | [14]; at 11.0 µM 98% | [14]; at 33.0 µM 99% | [14]; at 100.0 µM 98% | [15]; [17] 77% | [15]; [18] 98% | [15]; at 50.0 µM 91.5% | [16]; at 1.2 µM 79% | [16]; at 3.7 µM 90% | [16]; at 11.0 µM 97% | [16]; at 33.0 µM 97% | [16]; at 100.0 µM 97%

CC(=O)OCCOCNC(=S)N/N=C(\C)c1cnccn1
active: [1]; at 100.0 µM 77% | [4]; at 100.0 µM 82% | [5]; at 50.0 µM 73.4% | [5]; at 100.0 µM 85% | [6]; at 100.0 µM 75% | [7]; at 100.0 µM 84% | [8]; at 50.0 µM 72.7% | [9]; at 100.0 µM 82% | [11]; at 50.0 µM 75.3% | [11]; at 100.0 µM 84% | [12]; at 100.0 µM 74% | [13]; at 100.0 µM 80% | [14]; at 100.0 µM 80% | [16]; at 100.0 µM 82%
inactive: [1]; at 1.2 µM -27% | [1]; at 3.7 µM -41% | [1]; at 11.0 µM -19% | [1]; at 33.0 µM 20% | [2]; at 1.2 µM -14% | [2]; at 3.7 µM -11% | [2]; at 11.0 µM 5% | [2]; at 33.0 µM 28% | [2]; at 100.0 µM 69% | [3]; at 1.2 µM 9% | [3]; at 3.7 µM 9% | [3]; at 11.0 µM -9% | [3]; at 33.0 µM 0% | [3]; at 100.0 µM -4% | [4]; at 1.2 µM 8% | [4]; at 3.7 µM 9% | [4]; at 11.0 µM 29% | [4]; at 33.0 µM 53% | [5]; at 1.2 µM 13% | [5]; at 3.7 µM -1% | [5]; [17] -25% | [5]; at 11.0 µM 15% | [5]; at 33.0 µM 46% | [5]; [18] 45% | [6]; at 1.2 µM -17% | [6]; at 3.7 µM -17% | [6]; [17] -59% | [6]; at 11.0 µM -2% | [6]; at 33.0 µM 27% | [6]; [18] 44% | [6]; at 50.0 µM 59.7% | [7]; at 1.2 µM -8% | [7]; at 3.7 µM -12% | [7]; at 11.0 µM 5% | [7]; at 33.0 µM 46% | [8]; [17] -15% | [8]; [18] 43% | [9]; at 1.2 µM 8% | [9]; at 3.7 µM 2% | [9]; at 11.0 µM 12% | [9]; at 33.0 µM 21% | [10]; [17] -9% | [10]; [18] 45% | [10]; at 50.0 µM 60.8% | [11]; at 1.2 µM -18% | [11]; at 3.7 µM 17% | [11]; [17] -5% | [11]; at 11.0 µM 24% | [11]; at 33.0 µM 51% | [11]; [18] 67% | [12]; at 1.2 µM -23% | [12]; at 3.7 µM -24% | [12]; at 11.0 µM 6% | [12]; at 33.0 µM 25% | [13]; at 1.2 µM -1% | [13]; at 3.7 µM -4% | [13]; at 11.0 µM 15% | [13]; at 33.0 µM 49% | [14]; at 1.2 µM -23% | [14]; at 3.7 µM -15% | [14]; at 11.0 µM 0% | [14]; at 33.0 µM 41% | [16]; at 1.2 µM 7% | [16]; at 3.7 µM -5% | [16]; at 11.0 µM 13% | [16]; at 33.0 µM 32%
